Measurements published in the supplement of paper PMC9950053.
Where a name gives a salt, the structure may show the parent alone.

What follows are compounds tested on Danio rerio larvae (5 dpf) (assay: excitability (activity period 17 minus period 16, 1-s interval sound) minus DMSO control (percentage points); higher = more acoustic excitability than DMSO larvae). Conditions: 10 µM; exposure time: 3 h pre-incubation + 3 h imaging.
Protocol: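 Wild-type 5 dpf zebrafish larvae (n=48 per drug, 96-well plates, 28.5 °C) were exposed to Tocris FDA-approved library compounds at 10 µM (0.1% DMSO) for 3 h before and 3 h during imaging. Images were taken every 6 s during visual and acoustic stimuli, and larvae were tracked with Z-LaP Tracker. Each measure is the treated-group mean minus the DMSO control mean (n=844), in percentage points. This mapping covers compounds with 5-character plate codes.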

SMILES | excitability
COc1ccc(C(CN(C)C)C2(O)CCCCC2)cc1 (stereo unspecified) [Venlafaxine hydrochloride] | 8.91
